Results as given in PubChem BioAssay (NCI).
The panel holds about 83,000 compounds, 20% with a hit somewhere; the sample as a whole holds those more often.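 Compound tested at a single concentration for 48 hours in 96-well plates; a percent growth value below 10 was scored as active.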 A number with no mark means an inactive call. Calls of active or inactive are those of the source.

What was measured:
Assay in all cases: NCI-60 one-dose screen, 48 h (100 = growth as untreated, 0 = no growth, -100 = all killed)
Details in all cases: 10 µM unless noted
NCI-H23 lung = test system: NCI-H23 lung
NCI-H226 lung = test system: NCI-H226 lung
NCI-H322M lung = test system: NCI-H322M lung
HOP-62 NSCLC = test system: HOP-62 NSCLC
NCI-H460 lung = test system: NCI-H460 lung
NCI-H522 lung = test system: NCI-H522 lung
A549/ATCC NSCLC = test system: A549/ATCC NSCLC
786-0 renal = test system: 786-0 renal
COLO 205 colon = test system: COLO 205 colon
HOP-92 NSCLC = test system: HOP-92 NSCLC

Compound | growth (NCI-H23 lung) | growth (NCI-H226 lung) | growth (NCI-H322M lung) | growth (HOP-62 NSCLC) | growth (NCI-H460 lung) | growth (NCI-H522 lung) | growth (A549/ATCC NSCLC) | growth (786-0 renal) | growth (COLO 205 colon) | growth (HOP-92 NSCLC) [%]
COc1ccc(NC(=O)c2sc3nc(C)c(C(=O)/C=C/c4ccccc4)cc3c2N)cc1 | 63% | 65.6% | 13.1% | 60.8% | 6.63% (active) | 41.7% | 34% | 2.08% (active) | 72.8% | 
CCN(CC)CCn1c2ccc(O)cc2c2sc3cc(O)ccc3c(=O)c21 | 25.8% | 68.2% | 30% | 38.4% | 8.46% (active) | 35.1% | 21.6% | 27% | 30.3% | 
COC(=O)c1nc(-c2ccc(C)cc2)oc1S(=O)(=O)c1cccc(OC)c1 | 92.6% | 87% | 93.3% | 96.2% | 104% | 33.8% | 97.5% | 85.2% | -8.96% (active) | 
COc1cc(-c2cncn2-c2ccc(-c3nc4ccc(F)cc4s3)cc2)ccc1F | 71% | 85.2% | 103% | 102% | 35.4% | 55.9% | 69.1% | 90.8% | 82.7% | 94.3
Nc1ncnc2c1C(c1ccccc1)c1ccc3ccccc3c1O2 (stereo unspecified) | 77.5% | 77.6% | 88% | 68.5% | 103% | 53.8% | 86% | 89.7% | 92.8% | 45.1
O=C1/C(=C/c2cn(-c3ccccc3)nc2-c2ccccc2)SC(=S)N1C1CCCCC1 | 96.1% | 92% | 105% | 101% | 103% | 91.5% | 103% | 106% | 117% | 
Nc1n[nH]c2cccc(C#Cc3cccc(NC(=O)c4cc(F)cc(C(F)(F)F)c4)c3)c12 | 65.8% | 46.6% | 93.9% | 95.2% | 77.8% | 62.6% | 84.4% | 86.4% | 83.7% | 39.1
Cc1ccc(-c2nc(N3CCCNCC3)c3oc(-c4ccc(C)cc4)nc3n2)cc1 | 91.1% | 101% | 16.5% | 71.8% | -37.5% (active) | 65% | -62.3% (active) | -96.2% (active) | -71.6% (active) | 60.9
COC1/C=C/OC2(C)Oc3c(C)c(O)c4c(O)c(c(/C=N/Nc5ccc([N+](=O)[O-])cc5[N+](=O)[O-])c(O)c4c3C2=O)NC(=O)C(C)=C/C=C/C(C)C(O)C(C)C(O)C(C)C(OC(C)=O)C1C (stereo unspecified) | 4.25% (active) | -57.2% (active) | 93.9% | 42.2% | 59.5% | -42.5% (active) | 82.9% | 24.4% | 24.9% | 
O=C(CSc1nnc(-c2cnccn2)n1-c1ccccc1)c1ccc(Cl)cc1 | 108% | 104% | 95.5% | 97.7% | 103% | 95.3% | 91.7% | 95.1% | 99.6% | 81.4
COc1cc(OC)c(/C=C/C(=O)c2c(OC)cccc2OC)c(OC)c1 | -22% (active) | 47.3% | 1.28% (active) | 40.1% | 9.67% (active) | -22.7% (active) | 6.84% (active) | 16.5% | -13.4% (active) | 
Cn1ccc(=O)c(C(=O)Nc2nsc3ccc([N+](=O)[O-])cc23)c1 | 91.3% | 76.7% | 45.2% | 96.4% | 48.2% | 53.3% | 74.9% | 56.2% | 76.9% | 41.2
COc1cc(/C=C2/C=C(c3ccccc3)N(CCc3ccc(S(N)(=O)=O)cc3)C2=O)cc(OC)c1OC | 103% | 94.6% | 100% | 94% | 105% | 81.3% | 86.4% | 85.5% | 108% | 41.9
COc1ccc(C(=O)N2c3ccccc3Sc3ccccc32)c(OC)c1 | 38% | 31.3% | 62.2% | 48.4% | 9.97% (active) | -9.67% (active) | 30.6% | 28.6% | -11.4% (active) | 
O=C(O)CCN1C(=O)/C(=C/C(Cl)=C/c2ccccc2)SC1=S | 21.3% | 23.6% | 61% | 53.9% | 16.6% | 10.6% | 44.8% | 9.92% (active) | 13% | 53.7
COc1ccc(C(C)=O)cc1S(=O)(=O)Nc1c(N)nc(SC)[nH]c1=O | 91.3% | 104% | 96.9% | 110% | 103% | 98.6% | 99.7% | 102% | 101% | 
CCCC/C=C/[C@@H]1C[C@H]1CCO | 102% | 91.5% | 92.1% | 90.5% | 105% | 78.3% | 96.7% | 99.5% | 100% | 
OB1OCc2cc(/C=C/c3cccc(C(F)(F)F)c3)ccc21 | 21.6% | -10.2% (active) | 20.7% | -17.7% (active) | -10.1% (active) | 3.78% (active) | 1.8% (active) | -27.2% (active) | 25.6% | 
CCCCCCC12CCC(=O)N1CCc1cncn12 (stereo unspecified) | 108% | 99.8% | 109% | 100% | 105% | 90% | 95.3% | 112% | 106% | 113
COc1cc(NS(=O)(=O)c2ccc(-c3cnc(C4CC4)o3)cc2)ccc1F | 33.6% | 36.7% | 49.5% | 41.8% | 18.7% | 0.251% (active) | 34.4% | 31.4% | 3.71% (active) | 
O=C(C[C@]1(O)C(=O)Nc2ccccc21)c1cccc(C(F)(F)F)c1 | 92.5% | 86.3% | 84.4% | 78.8% | 97.4% | 87.1% | 99.2% | 95.7% | 89.5% | 77.3
O=C1Nc2ccccc2/C1=C/c1nc2ccccc2c(=O)[nH]1 | 75.8% | 94.5% | 101% | 76.3% | 95.1% | 94.1% | 100% | 104% | 117% | 94.1
COc1ccc(C(O)c2cc3c(N)c(C(=O)Nc4cccc(Br)c4)sc3nc2C)cc1 (stereo unspecified) | 21.9% | 3.81% (active) | 45.9% | 24.3% | 0.823% (active) | 9.45% (active) | 11.2% | 15.3% | -25% (active) | 
Nc1nc(N)c(-c2ccc(Cl)c(Cl)c2)c(CBr)n1 | 78.3% | 93.3% | 78.4% | 102% | 25.7% | 9.79% (active) | 27% | 52% | 76.6% | 
CCCCNCCCCCNc1cc(OC)cc2cccnc12 | 101% | 96.5% | 106% | 88% | 106% | 94% | 95.9% | 90.1% | 93.7% | 
COc1ccc(/C=C/C(=O)c2cc3c(N)c(C(=O)Nc4cccc5ccccc45)sc3nc2C)cc1 | 85.1% | 85% | 95.8% | 74.5% | 75.9% | 26.1% | 68.7% | 46.4% | 103% | 77.1
